# Source: PubChem BioAssay (Tox21)
# Results filed as inconclusive are left out. Active and inactive are the calls of the source. Calls follow the shape of the dose curve; as a rule, active = well fitted cell-killing curve with a large enough effect in the repeat runs; inconclusive = weak or mixed curves, or effect the other way; inactive = flat fitted curve, though single readings scatter.
# Test: qHTS RealTime-Glo MT Cell Viability Assay in HEK293 cells - 16 hour (AID 1224872); also: nearly all actives have a fitted effect of over 50% in size; as to activity change, negative = cytotoxicity: top concentration of the series differs between compounds
# Conditions: RealTime-Glo luminescence; series mostly up to 76.8 µM; activity change, negative = cytotoxicity: at the top concentration
# Summary of the method: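 HEK293 cells were seeded at 600 cells/well together with NanoLuc luciferase and cell-permeant prosubstrate, preincubated 5 h at 37 C/5% CO2, then given compound in DMSO by pintool. Luminescence from viable-cell prosubstrate reduction was read repeatedly over 40 h.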
# % is scaled to controls: 0 for no effect and ±100 for the full control effect; potency is read from the fitted curve at half-maximal effect.
Structure (SMILES),"activity change, negative = cytotoxicity",Potency
CNC(=O)N(c1ccccc1)c1ccccc1,3.39% (inactive),–
CC1(C)C(=O)N(Br)C(=O)N1Cl,15.5% (inactive),–
CCCCCCCCSCCO,-2.77% (inactive),–
CC#N,1.86% (inactive),–
NC(=O)Nc1ccc(Cl)cc1,3.75% (inactive),–
OC/C(Br)=C(\Br)CO,-2.2% (inactive),–
CC1=CC(=O)CC(C)(C)C1(O)/C=C/C(C)=C\C(=O)O (stereo not given),10.6% (inactive),–
CCCOC(=O)c1ccc(N)cc1,-9.08% [at 35.3 µM] (inactive),–
CCCCC(CC)CNCC(CC)CCCC (stereo not given),2.68% (inactive),–
O=C(CCC1CCN(Cc2ccccc2)CC1)c1ccc2c(c1)NCCCC2,–,9.52 µM (active)
COC(=O)c1cc(Cl)ccc1NS(=O)(=O)C(F)(F)F,5.25% [at 35.3 µM] (inactive),–
CC(=O)CC(c1ccc([N+](=O)[O-])cc1)c1c(O)c2ccccc2oc1=O (stereo not given),-0.943% [at 35.3 µM] (inactive),–
CCOC(=O)c1ccccc1OC,-0.0174% (inactive),–
c1cnc2c(n1)CCCC2,-2.38% (inactive),–
CO[C@H]1O[C@H](CO)[C@@H](O)[C@H](O)[C@H]1O,10.5% (inactive),–
O=C(/C=C/c1ccccc1)OCCCc1ccccc1,-0.653% (inactive),–
C=CCCCCCCCCCCCCCCCC,-3.07% [at 6.97 µM] (inactive),–
CCCCC(=O)O[C@]1(C(=O)CO)CC[C@H]2[C@@H]3CCC4=CC(=O)CC[C@]4(C)[C@H]3[C@@H](O)C[C@@]21C,-20.1% [at 35.3 µM] (inactive),–

Structure (SMILES),"activity change, negative = cytotoxicity",Potency
CC1CC(O)CC(C)(C)C1 (stereo not given),7.9% (inactive),–
N#C[C@@H]1C[C@@H]2C[C@@H]2N1C(=O)[C@@H](N)C12CC3CC(CC(O)(C3)C1)C2,11.8% [at 35.3 µM] (inactive),–
O=Cc1c(Cl)cccc1Cl,-13.9% (inactive),–
CC1(C)O[C@@H]2C[C@H]3[C@@H]4CCC5=CC(=O)C=C[C@]5(C)[C@H]4[C@@H](O)C[C@]3(C)[C@]2(C(=O)CO)O1,-0.873% [at 35.3 µM] (inactive),–
CCCCCCCCCCCCCCCCBr,6.53% [at 15.8 µM] (inactive),–
CCCCCCOC(=O)C(C)C,2.5% (inactive),–
COC(=O)c1cc(S(N)(=O)=O)ccc1OC,3.53% [at 35.3 µM] (inactive),–
C=CC(C)(O)CCCC(C)CCCC(C)CCCC(C)C (stereo not given),0.963% (inactive),–
CN1C(=O)CC(C)(c2ccccc2)C1=O (stereo not given),-6.6% [at 35.3 µM] (inactive),–
C[C@]12CCC(=O)C=C1C=C[C@@H]1[C@@H]2CC[C@@]2(C)[C@H]1CC[C@@]21CCC(=O)O1,-23.6% [at 35.3 µM] (inactive),–
CCCC1C(CC)=CC(CC)=CN1c1ccccc1 (stereo not given),–,15.5 µM (active)
C=CC(=C)CCCC(C)(C)OC(C)=O,-1.12% (inactive),–
O=S1OCCO1,16.1% (inactive),–
C1COCO1,-0.194% (inactive),–
CC(=O)Nc1ccccc1C,-1.88% (inactive),–
COc1cc2[nH]c(=O)[nH]c(=O)c2cc1OC,3.03% [at 35.3 µM] (inactive),–
N#C/C(=C1/SC[C@@H](c2ccc(Cl)cc2Cl)S1)n1ccnc1,-28.5% [at 35.3 µM] (inactive),–
